The labels stand for the following.
T1: UNK ZnF1-3 (human, UniProt Q9C0B0 31-174)
T1 sequence: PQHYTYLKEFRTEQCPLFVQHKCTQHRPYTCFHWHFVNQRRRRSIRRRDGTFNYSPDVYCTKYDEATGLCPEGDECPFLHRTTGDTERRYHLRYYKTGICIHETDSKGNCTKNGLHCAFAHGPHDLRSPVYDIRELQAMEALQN

B1: 129217275_129261777_1030_CDS_ENSMUSG00000036155_ENSMUST00000038361|mouse|control|control (ssRNA)
RNA: GGGAGUUCUACAGUCCGACGAUCGUAGCCAUCCAUAGGAGGCAAUACACAUUUUUCCUGAACUCCAUUAAUGAUAUCUGCCACAUUAAUUUUCUCAAGCGACACCAAGCUGGGGACAGCCGUGGUGGAGUUGGUGGAGUUCGCCAACAGAGGAUUGAGCAUCA
B2: 107042093_107043494_1117_CDS_ENSMUSG00000031878_ENSMUST00000034349|mouse|control|control (ssRNA)
RNA: GGGAGUUCUACAGUCCGACGAUCAACAGACUGAAGCAAUUUGGCAACGUGAUUGCCUACAGCAGCAGCAUCUUUCUUUGCUUUCUCUCGGUAAACAUUCUGCAGUUUUAUGUAUUUGUUUGAAUCUGCAAUCAUAUCAGGAAUCAACAGAGGAUUGAGCAUCA
B3: chr7:141441981:141441982:+_ENSG00000106028_ENST00000265304|hu_mus|hu_hu_hu_mus_False|58_58 (ssRNA)
RNA: GGGAGUUCUACAGUCCGACGAUCCUCAUGUCUUACAAACUGACGAAAUACCUGUAACACAGGUCUUCGAAACAUGGCUUCUAUUUUUCUUACAACCUAAUCUUUAGGCUUUUCCUAAAGGAAAGAAAGAAAAGAGAAAAAUGACAACAGAGGAUUGAGCAUCA
B4: chrX:16871948:16871949:-_ENSG00000102054_ENST00000404022|hu_mus|FALSE|FALSE (ssRNA)
RNA: GGGAGUUCUACAGUCCGACGAUCAGUAAAGAUUGCUUUAGCAUCCACAAUUUUGCCUUCCUUUGGUCCUGCAUUUAUAUCCCACAGGCAGACAGUAUGGUCAUCAGAUGCACUCAGGAGAUGCCCACUCAGAUUAGAAUUCCACAACAGAGGAUUGAGCAUCA
B5: chr22:35691198:35691199:+_ENSG00000100281_ENST00000216106|hu_mus|FALSE|FALSE (ssRNA)
RNA: GGGAGUUCUACAGUCCGACGAUCACAGUCCUGUGAGAAGCUUAGCUGUGACAGCAGUCGGGCUAUGGGAAGGAGUUCCCUAGGAUGCCAGCUGGCUACAUGGUCCCCAAAGGUUUACUGUGAUGCUGCCUCGUUCCAUCCAGGCAACAGAGGAUUGAGCAUCA
B6: chr9:14812383:14812384:-_ENSMUSG00000031934_ENSMUST00000164273|mus_mus|mus_mus_mus_hu_True|48_48 (ssRNA)
RNA: GGGAGUUCUACAGUCCGACGAUCAUAGCCCAGGUAGAUACACGCUAACAGUAUAAUGAUGAGUGUCAGCAGGCGGCAGCUAAUGUAUUUCAUGAUUAAAUUAUUAGAAUUUUUCUUUGUCUUCAAGUACUGCUCCACAAUUGGCAACAGAGGAUUGAGCAUCA
B7: chr9:14812383:14812384:-_ENSMUSG00000031934_ENSMUST00000164273|mus_mus|mus_mus_mus_hu_True|38_48 (ssRNA)
RNA: B6 RNA with U101G, U103C
B8: chr9:14812383:14812384:-_ENSMUSG00000031934_ENSMUST00000164273|mus_mus|mus_mus_mus_hu_True|28_48 (ssRNA)
RNA: B6 RNA with A108G, U111C, C114U
B9: chr12:1897663:1897664:+_ENSG00000006831_ENST00000357103|hu_mus|motif|central (ssRNA)
RNA: GGGAGUUCUACAGUCCGACGAUCGCUUUGUGAUUUCAGCAACUUAUAGAGGGGAGAGAGGAAAUACUGAAAAAGGCCACGGUUUAAUGAUGAGAGAGUGAAGGUGUACAGGUUCCUAACCAGCCUAGGGCCAAAAAAGGAGACCAACAGAGGAUUGAGCAUCA
B10: chr9:14812383:14812384:-_ENSMUSG00000031934_ENSMUST00000164273|mus_mus|mus_mus_mus_hu_True|68_98 (ssRNA)
RNA: B6 RNA with C42U, U45C, G68C, G72C, U87C, C90G
B11: chr1:6284582:6284583:-_ENSG00000116237_ENST00000343813|hu_hu|motif|central (ssRNA)
RNA: GGGAGUUCUACAGUCCGACGAUCAGCUAGGAAUACCCCUUUGAAUGUGUACUGCUACUUAUAAAAAAUAGGUAUGUAGCGGUGAUUAAAUAGAUGAAGGGCCAAAGCAUCCUAUGAGGAAGUAUUUUUAAAAUUGUAUAGAUGCAACAGAGGAUUGAGCAUCA
B12: chrX:98862621:98862622:+_ENSMUSG00000034160_ENSMUST00000044475|mus_hu|mus_mus_mus_hu_False|78_78 (ssRNA)
RNA: GGGAGUUCUACAGUCCGACGAUCCUGCAUCUCCUUUAGAGUGUUUCCCAUAUUAGAAUAAGCAUCAGCAAAGGUAGGACUGAUUCGAAUAGCCUCCUUAUAAUGCAUCAGAGCUUCCUGCAGUUUUCCCUGCUGCUGCAGUACCAACAGAGGAUUGAGCAUCA
B13: chr12:1897663:1897664:+_ENSG00000006831_ENST00000357103|hu_mus|FALSE|FALSE (ssRNA)
RNA: B9 RNA with G80U, G81A
B14: chr1:6284582:6284583:-_ENSG00000116237_ENST00000343813|hu_hu|FALSE|FALSE (ssRNA)
RNA: B11 RNA with G80U, G81A
B15: chr2:217001844:217001845:+_ENSG00000079246_ENST00000392132|hu_hu|hu_hu_hu_mus_False|98_108 (ssRNA)
RNA: GGGAGUUCUACAGUCCGACGAUCACCGACUUGAGGAUUAGCUCUUUUGUCAUAAGCAUAUCGGACGAUGGCGACCAUGUUUAACUCAUCCAAAGCAUGAACGAGAGAGGAAAGGGCAACAGCUGCCGCCUCAUCAUCCUUUGCCAACAGAGGAUUGAGCAUCA
B16: chrX:132781199:132781200:+_ENSMUSG00000042712_ENSMUST00000048687|mus_hu|motif|central (ssRNA)
RNA: GGGAGUUCUACAGUCCGACGAUCUGCUAAUAAAAAGCAAGCUAUAUGGUAUUGUUAAUAUCAGAUAAAAAUCAAGGUAAACGGCAUUAAAUAGGGGUAAGGAUGGUUUCGAUUAACCUUCCAACGCAUCACUAUAAGUUUGUUCAACAGAGGAUUGAGCAUCA
B17: chr15:90999404:90999405:+_ENSG00000140575_ENST00000268182|hu_hu|FALSE|FALSE (ssRNA)
RNA: GGGAGUUCUACAGUCCGACGAUCCUGCAGAGUCUUUUGGGCAUCACCUUCAUCCAGGGCUUCAUUAAUUAAACCAAUGGCUAAAAUCCUCUCAUGUUCCUCUUGCACCACCAGGUUCACAUGGUCCACGCAAGCUUGGAUAUCCAACAGAGGAUUGAGCAUCA
B18: 31404426_31405736_1086_CDS_ENSG00000196792_ENST00000355683|human|control|control (ssRNA)
RNA: GGGAGUUCUACAGUCCGACGAUCAGUCACUAAAAAAUCAAAUUCUUUCAGUGCUUCCUCAGUAUCAGGAUCGUCAGUUAGGUCAGCAGCUAAACCUUCAUUACCUAUUUUAUGUUUAUUCAUCCGAUGUUUGUCUUUUCCUUCCAACAGAGGAUUGAGCAUCA
B19: chrX:132781199:132781200:+_ENSMUSG00000042712_ENSMUST00000048687|mus_hu|FALSE|FALSE (ssRNA)
RNA: B16 RNA with G82U, G83A
B20: chr7:34932688:34932689:-_ENSMUSG00000052997_ENSMUST00000102746|mus_mus|FALSE|FALSE (ssRNA)
RNA: GGGAGUUCUACAGUCCGACGAUCCAAGAGCUUCUUUCUUGGGUUUGGCUGCUUAUUCAAAAAAAUAGUUCUACACUGGUCUAUUUUUCCAGAUAAAAUCUUUAAUCCUUCCAACACUAUCAAGCCGGCGAUCACUGCAUUAGUCAACAGAGGAUUGAGCAUCA
B21: 126502921_126503041_1455_ncRNA_ENSMUSG00000006728_ENSMUST00000140254|mouse|control|control (ssRNA)
RNA: GGGAGUUCUACAGUCCGACGAUCUGGUCGGCUUCAGAGUUUCCACAGAAGAGAGGCCUAAGGCAGAAAAAGACUCAAAGUAUGUGUUAUAUCAAAAAUAGGGGAGUGGGGGCUGGAGAGACGGCUCAGCAGAUAAGACUGCUCCAACAGAGGAUUGAGCAUCA
B22: 63494515_63562186_783_3pUTR_ENSMUSG00000025964_ENSMUST00000114107|mouse|control|control (ssRNA)
RNA: GGGAGUUCUACAGUCCGACGAUCUAGUGGAUCUCCACGUAGUCAGAAGAUAGCAAACCAUUGUUCAGUGUGAGGUCAAGAAUGAACUUGGAGCCGAAAGCUUCGAUCUGGAAGCUUGCCUGGGCCAGAUGCACAGCCUUAUUGCAACAGAGGAUUGAGCAUCA

Positions count from the first letter of the chain named. In all, about 24,000 sequences were measured (“enrichment r”: median about 0.99, highest 2% from about 3.7 on). Many of the other results were omitted from the sample, so the highest values are more common in it than they were.

The test has as its target T1, UNK ZnF1-3. Nature of the test: nsRBNS (natural sequence RNA bind-n-seq); RBNS binding buffer (assumed for nsRBNS): 25 mM Tris pH 7.5, 150 mM KCl, 3 mM MgCl2, 0.01% Triton X-100, 500 ug/ml BSA, 20 U/ml SUPERase-In, 4 C; UNK is unkempt and MSI1 is Musashi-1; names of the RNAs are library labels; protein concentration not given here; high values mean tight binding.
In turn, B1 gave a binding signal of 1.11 enrichment R.
The molecule B2 had a binding signal of 1.02 enrichment R.
The figure for B3 is 0.678 enrichment R; for B4 it is 1.03 enrichment R; for B5 it is 1.01 enrichment R.
The figure for B6 is 3.85 enrichment R; for B7 it is 1.52 enrichment R; for B8 it is 3.67 enrichment R.
The figure for B9 is 3.48 enrichment R.
B10 showed a binding signal of 1.27 enrichment R.
B11 had a binding signal of 6.98 enrichment R.
As to B12, the binding signal stood at 1.09 enrichment R.
To B13 belongs 3.52 enrichment R.
The figure for B14 is 6.19 enrichment R.
To B15 belongs 2.19 enrichment R.
For the molecule B16, the binding signal worked out at 5.74 enrichment R.
As for B17, the binding signal turned out to be 1.38 enrichment R.
The figure for B18 is 0.927 enrichment R; for B19 it is 5.13 enrichment R.
The molecule B20 had a binding signal of 1.12 enrichment R.
To B21 belongs 3.33 enrichment R; to B22, 1.25 enrichment R.

(Values after PMC12136788.)
